{"source": "PubChem BioAssay AID1851", "about": "(National Center for Advancing Translational Sciences (NCATS), 2009)", "note": "Several values for one entry are separate records, joined by “and”; a condition that tells them apart may be missing. Equal entries are not always repeated. The whole screen tested about 16,000 compounds, of which about 5,800 (36%) were called active. Another 23% or so got no clear call; they are omitted. Calls follow the shape of the dose curve; as a rule, active = well fitted curve in the direction sought with a large enough effect; inconclusive = small, poorly fitted or top-dose-only effect, or effect the other way; inactive = no such curve, though single readings can be large or run the other way. The list shows a part of the results. % is scaled to controls: 0 for no effect and ±100 for the full control effect."}
{"molecular_target": "Cytochrome P450 2C19 (Homo sapiens) (UniProt P33261)", "sequence (P33261 whole entry, looked up)": "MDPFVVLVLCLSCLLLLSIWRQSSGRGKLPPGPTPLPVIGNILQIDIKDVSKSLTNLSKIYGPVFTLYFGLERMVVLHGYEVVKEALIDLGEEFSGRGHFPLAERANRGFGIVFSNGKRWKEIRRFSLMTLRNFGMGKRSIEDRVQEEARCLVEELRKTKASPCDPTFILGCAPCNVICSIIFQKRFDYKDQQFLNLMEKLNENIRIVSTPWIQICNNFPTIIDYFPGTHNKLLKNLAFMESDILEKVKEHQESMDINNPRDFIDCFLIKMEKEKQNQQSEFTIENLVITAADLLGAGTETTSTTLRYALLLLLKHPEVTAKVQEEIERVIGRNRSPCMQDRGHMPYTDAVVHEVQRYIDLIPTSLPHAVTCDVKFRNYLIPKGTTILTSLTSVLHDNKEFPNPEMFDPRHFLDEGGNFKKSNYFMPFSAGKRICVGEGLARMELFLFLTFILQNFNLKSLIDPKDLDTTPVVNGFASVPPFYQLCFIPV", "assay": "Cytochrome panel assay with activity outcomes", "conditions": "recombinant CYP, pro-luciferin dealkylation, luminescence, p450-cyp2c19; series mostly up to 57.1 µM; activity, negative = inhibition: at the top concentration"}
{"smiles": "O=C(Oc1ccccc1)N1CCC2(CC1)CCN(c1cccc(-c3ccccc3)c1)CC2", "activity, negative = inhibition": "7.79% (inactive)"}
{"smiles": "CCN(CC)CCNC(=O)c1ccc(Cl)c(S(=O)(=O)Nc2ccccc2OC)c1", "activity, negative = inhibition": "-26.4% (inactive)"}
{"smiles": "CC1=C(C(=O)O)N2C(=O)C(NC(=O)c3ccn(C)n3)C2SC1", "note": "(stereo not drawn)", "AC50": "25.1 µM (active)"}
{"smiles": "CC[C@H](CN(C)C)C(=O)c1ccco1", "activity, negative = inhibition": "8.39% [at 11.4 µM] (inactive)"}
{"smiles": "COc1ccccc1C(=O)NCCn1cc(SCC(=O)Nc2nnc(C)s2)c2ccccc21", "AC50": "8.91 µM (active)"}
{"smiles": "Nc1cc2c(nc3c4ccccc4c(N)cc3[n+]2-c2cccc3ccccc23)c2ccccc12", "note": "(tested in a mixture with another compound)", "AC50": "1 µM (active)"}
{"smiles": "Cc1ncc(CO)c(CO)c1O", "activity, negative = inhibition": "-13.5% [at 25.6 µM] (inactive)"}
{"smiles": "CC(C)(C)NC(=O)C(=O)N/N=C/c1ccc(Br)cc1", "AC50": "14.1 µM (active)"}
{"smiles": "Cc1cc2cccc(C)c2nc1SCC(=O)N(C)c1nc(-c2ccccc2)cs1", "activity, negative = inhibition": "-27.1% (inactive)"}
{"smiles": "COc1ccc(C2C(C(=O)N3CCOCC3)CCC(=O)N2c2ccc(OC)cc2)cc1", "note": "(stereo not drawn)", "activity, negative = inhibition": "-8.37% (inactive)"}
{"smiles": "[Cu].[O-]/N=C1/C(=[OH+])Nc2ccccc21.[O-]Nc1c(O)[nH]c2ccccc12", "activity, negative = inhibition": "2.58% [at 11.4 µM] (inactive)"}
{"smiles": "O=C(c1ccc(Cl)c(Cl)c1)c1cc(-c2ccccn2)c(N2CCOCC2)s1", "AC50": "7.94 µM (active)"}
{"smiles": "Cc1nc2c3cnn(-c4ccc(C)c(C)c4)c3ncn2n1", "AC50": "10 µM (active)"}
{"smiles": "COc1cc(N=c2ssnc2Cl)cc(OC)c1OC", "AC50": "1.12 µM (active)"}
{"smiles": "COC(=O)c1cc(/C=C/c2ccccc2)on1", "AC50": "35.5 µM (active)"}
{"smiles": "O=C(O)CNCCc1ccccc1", "activity, negative = inhibition": "4.74% [at 11.4 µM] (inactive)"}
{"smiles": "COC(=O)[C@@]1(Cc2ccc(F)cc2)[C@H]2c3cc(C(=O)N4CCCC4)n(Cc4ccc(S(C)(=O)=O)cc4)c3C[C@H]2CN1C(=O)c1ccccc1", "activity, negative = inhibition": "-41.1% (inactive)"}
{"smiles": "CCOc1cc(C)ccc1OCc1nnc(SCC(=O)c2cccc([N+](=O)[O-])c2)n1CC", "activity, negative = inhibition": "-7.04% (inactive)"}
{"smiles": "Cc1cc(C)c(S(=O)(=O)Nc2cccc(C(F)(F)F)c2)c(C)c1", "AC50": "3.16 µM (active)"}
{"smiles": "FC(F)(F)c1cccc(NC(=S)Nc2cccc(Cl)c2)c1", "AC50": "1.78 µM (active)"}
{"smiles": "COc1ccccc1CN1CC[C@@]2(CCCN(C(=O)c3c(C)noc3C)C2)C1", "activity, negative = inhibition": "-31.8% (inactive)"}
{"smiles": "Cn1c(=O)[nH]c(=O)c2c1nc(NCCCO)n2CCCc1ccccc1", "activity, negative = inhibition": "-38.3% (inactive)"}
{"smiles": "CCCC(=O)N=C1SC2CS(=O)(=O)CC2N1c1ccc(CC)cc1", "note": "(stereo not drawn)", "AC50": "7.08 µM (active)"}
{"smiles": "Cn1cccc1C(=O)N1CCC2(CC1)CCN(c1ccccn1)CC2", "activity, negative = inhibition": "-35.1% (inactive)"}
{"smiles": "Cc1cnc(NC(=O)CCCc2nc3ccccc3s2)s1", "AC50": "7.94 µM (active)"}
{"smiles": "Cn1c(=O)[nH]c(=O)c2c1nc(CN1CCOCC1)n2Cc1ccccc1", "activity, negative = inhibition": "-14.7% (inactive)"}
{"smiles": "COc1ccc(Br)c2c1C[C@H](C(=O)O)CC2", "activity, negative = inhibition": "39.7% [at 11.4 µM] (inactive)"}
{"smiles": "C#CCCCO/N=C1/C[C@@H](O)[C@@H](O)[C@@H]2[C@@H]3C(=O)N(CCC(=O)OCC)C(=O)[C@H]3CC[C@@H]12", "activity, negative = inhibition": "-1.53% [at 11.4 µM] (inactive)"}
{"smiles": "NC(N)=NC(=O)c1nc(Cl)c(N2CCCCCC2)nc1N", "AC50": "5.01 µM (active)"}
{"smiles": "c1csc(CNc2ncncc2-c2ccoc2)c1", "AC50": "15.8 µM (active)"}
{"smiles": "COc1ccc(C(O)P(=O)(OC(C)C)OC(C)C)cc1OC", "note": "(stereo not drawn)", "AC50": "3.55 µM (active)"}
{"smiles": "CSc1nnc2c(n1)OC(C)N(C(=O)c1ccccc1)c1ccccc1-2", "note": "(stereo not drawn)", "activity, negative = inhibition": "-22.2% (inactive)"}
{"smiles": "COc1ccc([N+](=O)[O-])cc1NCc1ccccc1C", "AC50": "2.82 µM (active)"}
{"smiles": "O=C(O)CCc1ccc(-c2ccccc2)[nH]1", "activity, negative = inhibition": "-7.89% [at 11.4 µM] (inactive)"}
{"smiles": "O=C(ON=C1CCN(S(=O)(=O)c2ccccc2)CC1)c1ccccc1", "activity, negative = inhibition": "-10.7% (inactive)"}
{"smiles": "CCOc1cc(C2NN=C(c3ccccc3)S2)ccc1OCc1ccccc1Cl", "note": "(stereo not drawn)", "AC50": "5.01 µM (active)"}
{"smiles": "CCc1cc2c(nc1CC)CCN(CC/C(C)=N/OCC[C@@H]1C=C[C@H](OC(C)=O)[C@H](COC(C)=O)O1)C2", "activity, negative = inhibition": "7.29% [at 11.4 µM] (inactive)"}
{"smiles": "Nc1ccccc1C#Cc1ccccc1", "AC50": "10 µM (active) and 5.01 µM (active)"}
{"smiles": "O=C(Nc1ccccc1)N1CC[C@@]2(CCCN(C(=O)c3ccco3)C2)C1", "activity, negative = inhibition": "-17.2% (inactive)"}
{"smiles": "CN(C)Cc1ccccc1-c1cc(-n2ccnc2)ncn1", "AC50": "25.1 µM (active)"}
{"smiles": "CCCCN1CCC(n2c(=O)[nH]c3ccccc32)CC1", "activity, negative = inhibition": "26.7% (inactive)"}
{"smiles": "CCCNC(=O)OC[C@@H]1O[C@H](c2ccccc2)C=C[C@@H]1Oc1ccc(OC)cc1", "activity, negative = inhibition": "-44.8% [at 11.4 µM] (inactive)"}
{"smiles": "CC(O)(CS(=O)(=O)Cc1ccc(Cl)cc1)C(=O)Nc1cccc(C(F)(F)F)c1", "note": "(stereo not drawn)", "AC50": "7.94 µM (active)"}
{"smiles": "COc1ccc(CNC(=O)Nc2cccs2)cc1OC", "AC50": "5.62 µM (active)"}
{"smiles": "O=c1ccc2cc(O)c(O)cc2o1", "activity, negative = inhibition": "-12.2% [at 25.6 µM] (inactive)"}
{"smiles": "Nc1nc(N)nc(CCCc2nc(N)nc(N)n2)n1", "activity, negative = inhibition": "103% [at 11.4 µM] (inactive)"}
{"smiles": "COc1ccc(C(=O)NC2CCN(C(=S)Nc3cccc(C)c3)CC2)cc1", "AC50": "8.91 µM (active)"}
{"smiles": "CN(C)c1ncc2nc(CCc3ccccc3)c(=O)n(Cc3cccs3)c2n1", "AC50": "6.31 µM (active)"}
{"smiles": "CN(C)c1ccc(-c2noc(C3CCN(S(=O)(=O)c4cccc(C(=O)O)c4)CC3)n2)cc1", "activity, negative = inhibition": "-27.6% (inactive)"}
{"smiles": "CCOC(=O)/C(C#N)=C1/C=CN(C)C=N1", "activity, negative = inhibition": "10.6% (inactive)"}
{"smiles": "CCOC(=O)/C(C#N)=C1/SC(CC)C(=O)N1c1ccc(Br)cc1", "note": "(stereo not drawn)", "AC50": "1.58 µM (active)"}
{"smiles": "Cn1c(=O)c2[nH]c(SCc3ccccn3)nc2n(C)c1=S", "activity, negative = inhibition": "29.1% [at 11.4 µM] (inactive)"}
{"smiles": "CC(C)OCCCn1c(=S)[nH]c2ncccc2c1=O", "AC50": "14.1 µM (active)"}
{"smiles": "COCCNC(=O)COC(=O)/C=C/c1cnc2ccccc2n1", "AC50": "22.4 µM (active)"}
{"smiles": "CC(C)(C)CC(C)(C)c1cc(O)c(O)c(CN2CCCCC2)c1", "activity, negative = inhibition": "-5.03% [at 11.4 µM] (inactive)"}
{"smiles": "O=C1C=C(Nc2ccc(Cl)cc2)CC(c2ccc(Cl)cc2)C1", "note": "(stereo not drawn)", "AC50": "1.58 µM (active)"}
{"smiles": "Cn1c(/C=C/c2ccc([N+](=O)[O-])o2)nc2ccccc2c1=O", "AC50": "14.1 µM (active)"}
{"smiles": "O=C1O[C@H](CN2CCOCC2)CN1/N=C\\c1ccc([N+](=O)[O-])o1", "activity, negative = inhibition": "8.96% [at 25.6 µM] (inactive)"}
